# Laboratory results from PMC5540273 (PLoS ONE, 2017).
# Tests used:
# [1] = tested on: T1, RSK1(Kin.Dom.2-C-terminal)
# T1 construct: gene RPS6KA1
# [2] = tested on: T2, RSK2(Kin.Dom.1-N-terminal)
# T2 construct: gene RPS6KA3
# [3] = tested on: T3, RSK2(Kin.Dom.2-C-terminal)
# T3 construct: gene RPS6KA3
# [4] = tested on: T4, RSK3(Kin.Dom.2-C-terminal)
# T4 construct: gene RPS6KA2
# 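Also: kd values determined as follow-up on hits from a single-replicate KINOMEscan panel screen.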
compound,measurement,setting,value
C[C@@H]1CC[C@H](C(=O)NC2CCCCC2)CN1c1cc(-c2ccc3c(N)n[nH]c3c2)nc(N)n1 [GSK2291363],Kd,ROCK1,210 nM
same,Kd,ROCK2,150 nM
CCc1nc(-c2cccc(C)c2)c(-c2ccncc2)s1,Kd,[1],250 nM
COc1cc(Nc2ccnc3ccc(C(F)(F)F)cc23)cc(OC)c1OC [GW577382],Kd,[2],> 10000 nM
O=C(Nc1ccc2c(c1)OCO2)NC1CCN(c2ccnc(NCc3ccc(F)cc3)n2)CC1 [GSK1379859],Kd,[3],> 10000 nM
Nc1nc(-c2ccccc2F)c(-c2ccnc3ccccc23)s1 [GW560459],Kd,[3],790 nM
CC(C)(C)c1ccc(C(=O)Nc2cn3cc(-c4ccccc4)ccc3n2)cc1,Kd,[4],> 10000 nM
Cl.NS(=O)(=O)c1cccc(Nc2cc(-c3ccc(F)cc3)n[nH]2)c1 [GW824645],Kd,SGK2,> 10000 nM
COc1cc2ncn(-c3cc(OCc4ccncc4Br)c(C(N)=O)s3)c2cc1OC [GW854278],Kd,SLK,680 nM
COc1ccc(CNC(=O)NC2CCN(c3ccnc(Nc4ccc(F)cc4)n3)C2)cc1 (stereo not shown) [GSK1379706],Kd,SRPK2,> 10000 nM
